Assay results as given in the supplement of paper PMC8728848.
This excerpt belongs to a sample that is enriched for the strongest signals.

Tests used:
Experiment in all cases: glycan array binding signal (z-score within array); higher = stronger binding
Details in all cases: glycan notation: IUPAC condensed, linker removed
[1] = molecular target: Fuc(a1-2)Gal(b1-3)[Fuc(a1-4)]GlcNAc(b1-3)[Fuc(a1-3)[Gal(b1-4)]GlcNAc(b1-6)]Gal(b1-4)Glc
In short: (§1)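 Glycan array binding is given as a within-array Z-score, which can be read as non-binding when negative. The arrays, 3228 of them, came from the Consortium for Functional Glycomics database and were retained only where the protein sequence was available. Z-scores were averaged across arrays of the same protein sequence at different concentrations or buffers and across linkers.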

Fuc(a1-2)Gal(b1-4)Glc6S = molecular target: Fuc(a1-2)Gal(b1-4)Glc6S
In short: as §1

[2] = molecular target: Fuc(a1-2)Gal(b1-4)GlcNAc(b1-3)[Fuc(a1-3)[Gal(b1-4)]GlcNAc(b1-6)]Gal(b1-4)Glc
In short: as §1

[3] = molecular target: Fuc(a1-2)Gal6S(b1-3)GlcNAc6S
In short: as §1

Fuc(a1-2)Gal6S(b1-4)Glc = molecular target: Fuc(a1-2)Gal6S(b1-4)Glc
In short: as §1

[4] = molecular target: Fuc(a1-2)[Gal(a1-3)]Gal(b1-3)GlcNAc(b1-3)GalNAc
In short: as §1

[5] = molecular target: Fuc(a1-2)[Gal(a1-3)]Gal(b1-4)GlcNAc(b1-3)GalNAc
In short: as §1

[6] = molecular target: Fuc(a1-2)[Gal(a1-3)]Gal(b1-4)GlcNAc(b1-3)[Fuc(a1-2)[Gal(a1-3)]Gal(b1-4)GlcNAc(b1-6)]GalNAc
In short: as §1

[7] = molecular target: Fuc(a1-2)[GalNAc(a1-3)]Gal(b1-4)Glc
In short: as §1

[8] = molecular target: Fuc(a1-3)[Gal(b1-4)]Glc6S
In short: as §1

[9] = molecular target: Fuc(a1-3)[Gal(b1-4)]GlcNAc(b1-3)GalNAc
In short: as §1

[10] = molecular target: Fuc(a1-3)[Gal3S(b1-4)]Glc
In short: as §1

Fuc(a1-4)GlcNAc = molecular target: Fuc(a1-4)GlcNAc
In short: as §1

[11] = molecular target: Gal(a1-3)Gal(b1-4)GlcNAc(b1-6)GalNAc
In short: as §1

[12] = molecular target: Gal(b1-3)GlcNAc(b1-2)Man(a1-3)[GlcNAc(b1-4)][Gal(b1-3)GlcNAc(b1-2)Man(a1-6)]Man(b1-4)GlcNAc(b1-4)GlcNAc
In short: as §1

[13] = molecular target: Gal(b1-3)GlcNAc(b1-3)Gal(b1-4)[Fuc(a1-3)]GlcNAc(b1-6)[Gal(b1-3)GlcNAc(b1-3)]Gal(b1-4)Glc
In short: as §1

[14] = molecular target: Gal(b1-3)GlcNAc(b1-6)GalNAc
In short: as §1

[15] = molecular target: Gal(b1-3)[Fuc(a1-4)]GlcNAc(b1-2)Man
In short: as §1

Gal(b1-4)GlcNAc(b1-2)Man = molecular target: Gal(b1-4)GlcNAc(b1-2)Man
In short: as §1

[16] = molecular target: Gal(b1-4)GlcNAc(b1-2)Man(a1-3)[Gal(b1-4)GlcNAc(b1-2)Man(a1-6)]Man(b1-4)GlcNAc(b1-4)GlcNAc
In short: as §1

[17] = molecular target: Gal(b1-4)GlcNAc(b1-2)Man(a1-3)[Gal(b1-4)GlcNAc(b1-2)Man(a1-6)][GlcNAc(b1-4)]Man(b1-4)GlcNAc(b1-4)[Fuc(a1-6)]GlcNAc
In short: as §1

[18] = molecular target: Gal(b1-4)GlcNAc(b1-2)Man(a1-3)[GlcNAc(b1-4)][Gal(b1-4)GlcNAc(b1-2)Man(a1-6)]Man(b1-4)GlcNAc(b1-4)GlcNAc
In short: as §1

[19] = molecular target: Gal(b1-4)GlcNAc(b1-2)[Gal(b1-4)GlcNAc(b1-4)]Man(a1-3)[GlcNAc(b1-4)][Gal(b1-4)GlcNAc(b1-2)[Gal(b1-4)GlcNAc(b1-6)]Man(a1-6)]Man(b1-4)GlcNAc(b1-4)GlcNAc
In short: as §1

[20] = molecular target: Gal(b1-4)GlcNAc(b1-2)[Gal(b1-4)GlcNAc(b1-6)]Man(a1-6)[GlcNAc(b1-4)][Gal(b1-4)GlcNAc(b1-2)[Gal(b1-4)GlcNAc(b1-4)]Man(a1-3)]Man(b1-4)GlcNAc(b1-4)[Fuc(a1-6)]GlcNAc
In short: as §1

[21] = molecular target: Gal(b1-4)GlcNAc(b1-3)Gal(b1-4)GlcNAc(b1-3)Gal(b1-4)GlcNAc(b1-2)[Gal(b1-4)GlcNAc(b1-3)Gal(b1-4)GlcNAc(b1-3)Gal(b1-4)GlcNAc(b1-6)]Man(a1-6)[Gal(b1-4)GlcNAc(b1-3)Gal(b1-4)GlcNAc(b1-3)Gal(b1-4)GlcNAc(b1-2)Man(a1-3)]Man(b1-4)GlcNAc(b1-4)[Fuc(a1-6)]GlcNAc
In short: as §1

[22] = molecular target: Gal(b1-4)GlcNAc(b1-3)Gal(b1-4)GlcNAc(b1-6)[Gal(b1-3)]GalNAc
In short: as §1

[23] = molecular target: Gal(b1-4)GlcNAc(b1-3)[Fuc(a1-3)GlcNAc(b1-6)]Gal(b1-4)Glc
In short: as §1

B1: HBHA-Rv (Mycobacterium tuberculosum), P0A5P6 (protein)
chain: MAENSNIDDIKAPLLAALGAADLALATVNELITNLRERAEETRTDTRSRVEESRARLTKLQEDLPEQLTELREKFTAEELRKAAEGYLEAATSRYNELVERGEAALERLRSQQSFEEVSARAEGYVDQAVELTQEALGTVASQTRAVGERAAKLVGIELPKKAAPAKKAAPAKKAAPAKKAAAKKAPAKKAAAKKVTQK
- glycan array binding signal (z-score) [1]: -0.277
- glycan array binding signal (z-score) (Fuc(a1-2)Gal(b1-4)Glc6S): -0.121
- glycan array binding signal (z-score) [2]: -0.392
- glycan array binding signal (z-score) [3]: 4.34
- glycan array binding signal (z-score) (Fuc(a1-2)Gal6S(b1-4)Glc): 0.069
- glycan array binding signal (z-score) [4]: -0.259
- glycan array binding signal (z-score) [5]: -0.204
- glycan array binding signal (z-score) [6]: 2.82
- glycan array binding signal (z-score) [7]: 0.064
- glycan array binding signal (z-score) [8]: -0.398
- glycan array binding signal (z-score) [9]: -0.275
- glycan array binding signal (z-score) [10]: -0.017
- glycan array binding signal (z-score) (Fuc(a1-4)GlcNAc): 20
- glycan array binding signal (z-score) [11]: 0.154
- glycan array binding signal (z-score) [12]: 0.595
- glycan array binding signal (z-score) [13]: -0.453
- glycan array binding signal (z-score) [14]: -0.248
- glycan array binding signal (z-score) [15]: 1.28
- glycan array binding signal (z-score) (Gal(b1-4)GlcNAc(b1-2)Man): 1.37
- glycan array binding signal (z-score) [16]: 0.061
- glycan array binding signal (z-score) [17]: -0.352
- glycan array binding signal (z-score) [18]: -0.309
- glycan array binding signal (z-score) [19]: -0.455
- glycan array binding signal (z-score) [20]: -0.428
- glycan array binding signal (z-score) [21]: -0.41
- glycan array binding signal (z-score) [22]: -0.399
- glycan array binding signal (z-score) [23]: -0.398
